Results on twelve molecules are retold here after the supplement of paper PMC4840960.

The structures appear in SMILES notation.

The test system of this assay is E18 rat cortical neuron-glia co-culture. The experiment in a line: fiber score / MBP score (myelination specific beyond OL differentiation) (ratio); higher = more myelination-specific MBP alignment. As to conditions: 5 µM; treatment time: 8 days (DIV5-DIV13). Put shortly:
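Library compounds were applied at 1 or 5 µM in myelination medium, DIV5 to DIV13, to primary E18 rat cortical co-cultures grown at 20,000 cells/well in 96-well plates. After 4 % paraformaldehyde fixation and MBP/Olig2/DAPI immunostaining, four 10X fields per well in duplicate wells were scored. Each value is continuous MBP fiber length per Olig2+ nucleus divided by thresholded MBP area × intensity per Olig2+ nucleus.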
For the molecule `O=C1C(CC[S+]([O-])c2ccccc2)C(=O)N(c2ccccc2)N1c1ccccc1` (configuration not stated) [Sulfinpyrazone], the “fiber score / MBP score” value was found to be 0.857.
The value for `COc1ccc2cc([C@H](C)C(=O)O)ccc2c1` [Naproxen] was 0.859.
On to `C[C@@H]1C[C@H]2[C@@H]3C[C@H](F)C4=CC(=O)C(Cl)=C[C@]4(C)[C@@]3(F)[C@@H](O)C[C@]2(C)[C@@]1(O)C(=O)CO` [Halometasone hydrate], for which the “fiber score / MBP score” value was 0.394.
The figure for `O=C(O)c1cccnc1` [Niacin] is 0.998; for `CCN(CC)CC#CCOC(=O)C(O)(c1ccccc1)C1CCCCC1` (configuration not stated) [Oxybutynin] it is 0.547; for `OC(c1cc(C(F)(F)F)nc2c(C(F)(F)F)cccc12)C1CCCCN1` (configuration not stated) [Mefloquine] it is 0.574.
The figure for `C[C@H]1[C@H](OC(=O)CCC(=O)O)O[C@@H]2O[C@@]3(C)CC[C@H]4[C@H](C)CC[C@@H]1[C@@]24OO3` [Artesunate] is 1.2; for `Clc1ccc2c(c1)CCc1cccnc1C2=C1CCNCC1` [Desloratadine] it is 0.803; for `NC[C@H]1CC[C@H](C(=O)Oc2ccc(CCC(=O)O)cc2)CC1` [Cetraxate] it is 0.791.
For `CN1[C@@H](CC(=O)c2ccccc2)CCC[C@H]1C[C@H](O)c1ccccc1` [Lobeline], the “fiber score / MBP score” value turned out to be 0.451.
The figure for `CN(Cc1cnc2nc(N)nc(N)c2n1)c1ccc(C(=O)N[C@@H](CCC(=O)O)C(=O)O)cc1` [Methotrexate] is 1.53; for `O=C1[C@H]2CCCC[C@H]2C(=O)N1CCCCN1CCN(c2nsc3ccccc23)CC1` [Perospirone] it is 0.198.
